According to the supplement of paper PMC6555819:

test system: THRa:RXRa (NR concentration 90 nM, RXRa partner concentration 90 nM); test: PBM binding z-score (relative to random genomic background probes); higher = stronger binding; sequences stand for … in GC…GCGATTGACAGCGTAGAATGAAGG
How it was run: (§1)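 Random background probes are the reference for binding z-scores. These scores derive from regression-normalized fluorescence on custom Agilent 4×180K protein-binding microarrays incubated 1 h with ligand-free nuclear receptor dimers. Binding was detected with antibodies against each partner (one per run).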

Sequence	PBM binding z-score
CCTCGGAGGACAGAACGTCAGAGCTGTCCGCTTT	-0.532
AGAACGAGGGCACGCTGAGTTGATAGCAGAGTAG	1.83
TCATATAGGTAAACAGGGGAAAGTCCGTAAGTTA	0.404
GGAACGAGGGCAAGTTGTTAGCAGAGTTTGATGG	1.46
ATATGTAGGTTAGCTGGGGTCATTCAGACTAGGC	5.18
ACTCGGAGGAGAAAGGTCAGAGCTACGCCAGTGA	2.36
TGATTGAGGTTATAAGATCAGGGAACGTTGCAAA	1.68
CGAACCAGGTCATCCAGGACAGTGAATACATTGA	4.15
CGAACTAGGTCAGAACAGGAGAGTGAAGGATGAT	1.72
CCTCGGATGACAACAGGAGGTCAGAGCTGCCAGA	1.92
CCGACTGGGGCAAGGTTAACATAACGCACAGCCA	1.37
CTCGAAAGGTCTGTTGAGGTGAGTATACGGATAA	4.3
TAGCGTAGGTCAGATCGGGCCAGTATACGCTATA	3.93
CCTAGTTGGTCAGGGTCACACACGCTATAGGTAC	3.63
ACTAGTTGGTCATCTGAGGTCACACACAATTCGG	5.17
TCTTGTAGATCAAAGGGTAAGAAAGCCGAAGCCT	-0.022
ATCGAAAGTTCGAAGGTGAGTATACCCACCCGAA	0.601
GCTATTAGTTGAAAGGGCAAGCGAATGATTCTCG	0.545
TAGACTAGGTCATTGGGCCAGTATAGTACGCATC	2.45
ATCGAAAGGTCGAGCTGAGTATAGAGAAAGGGAA	1.96

Sequence	PBM binding z-score
CCTACTGGGCCAAAGGTCATGGATTCCAATGCTC	3.73
CAAACTAGGTCAAGGTCAAACTCGGTTTGTGCCA	4.64
AGTCAAAGTTCGTCTAGGTAACGTAAGATATGCT	1.97
CCTTACGGGTCACGAGTTTATAGCACGACGAGCG	2.82
GCTATTAGTGGAAAGGGCAACCGAATGATTCTCG	0.344
CCAGACAGGTGAAAGGTAACTCGGTCTGGTACGC	0.879
AGAACGAGGGCACGCTGAGTTGATAGCCGAGTAG	1.89
GCTAGCAGGCCATTTGGGTCACTCGATGACGGGC	1.66
CTCGAAAGGTCGTGCTCAAGTGAGTATACCAAAC	2.31
CCTCGGAGGACATAAGGTCAGAGCTGTCCGCTTT	3.91
GCTATTAGTTGAAAGGGGAACCGAATGATTCTCG	0.00231
ATCCAAAGGTCGAAGGTGAGTATACCCACCCGAA	2.32
ACTAGTTTGTCAGCTGAGGTCACACACAATTCGG	4.42
TCGAGTAGGTTAGTCGGGGCCTTCAGCCAACATA	1.57
GCGACTGGGCCATCAGCAGGTTACCATAACTTAA	0.132
ACTAGTTGGTCAGCTGAGGTCATACACAATTCGG	4.94
CAGACTGGGGCATAAGGTTACCATAAGCCAGCCC	2
TCCTATAGGTAAAGGTGAAAGTCGAACGATATGA	1.26
GATACAGGGTCAGCTAGAGTCCAGAGTATGGAAA	2.88
ACACGGAGGACAAAGGTCAGAGCTACGCCAGTGA	3.56

test system: THRa homodimer (NR concentration 90 nM); test: as above
How it was run: as §1

Sequence	PBM binding z-score
CCTCGGAGGACAGAACGTCAGAGCTGTCCGCTTT	-0.473
AGAACGAGGGCACGCTGAGTTGATAGCAGAGTAG	-0.0157
TCATATAGGTAAACAGGGGAAAGTCCGTAAGTTA	0.286
GGAACGAGGGCAAGTTGTTAGCAGAGTTTGATGG	0.187
ATATGTAGGTTAGCTGGGGTCATTCAGACTAGGC	3.18
ACTCGGAGGAGAAAGGTCAGAGCTACGCCAGTGA	-0.0607
TGATTGAGGTTATAAGATCAGGGAACGTTGCAAA	0.31
CGAACCAGGTCATCCAGGACAGTGAATACATTGA	2.93
CGAACTAGGTCAGAACAGGAGAGTGAAGGATGAT	0.0817
CCTCGGATGACAACAGGAGGTCAGAGCTGCCAGA	0.407
CCGACTGGGGCAAGGTTAACATAACGCACAGCCA	-0.033
CTCGAAAGGTCTGTTGAGGTGAGTATACGGATAA	1.12
TAGCGTAGGTCAGATCGGGCCAGTATACGCTATA	-1.02
CCTAGTTGGTCAGGGTCACACACGCTATAGGTAC	2.49
ACTAGTTGGTCATCTGAGGTCACACACAATTCGG	5.44
TCTTGTAGATCAAAGGGTAAGAAAGCCGAAGCCT	-0.878
ATCGAAAGTTCGAAGGTGAGTATACCCACCCGAA	-0.388
GCTATTAGTTGAAAGGGCAAGCGAATGATTCTCG	-0.289
TAGACTAGGTCATTGGGCCAGTATAGTACGCATC	0.646
ATCGAAAGGTCGAGCTGAGTATAGAGAAAGGGAA	-0.857

Sequence	PBM binding z-score
CCTACTGGGCCAAAGGTCATGGATTCCAATGCTC	1.02
CAAACTAGGTCAAGGTCAAACTCGGTTTGTGCCA	3.95
AGTCAAAGTTCGTCTAGGTAACGTAAGATATGCT	0.129
CCTTACGGGTCACGAGTTTATAGCACGACGAGCG	0.451
GCTATTAGTGGAAAGGGCAACCGAATGATTCTCG	-0.457
CCAGACAGGTGAAAGGTAACTCGGTCTGGTACGC	0.0486
AGAACGAGGGCACGCTGAGTTGATAGCCGAGTAG	0.0635
GCTAGCAGGCCATTTGGGTCACTCGATGACGGGC	0.48
CTCGAAAGGTCGTGCTCAAGTGAGTATACCAAAC	-0.0165
CCTCGGAGGACATAAGGTCAGAGCTGTCCGCTTT	2.81
GCTATTAGTTGAAAGGGGAACCGAATGATTCTCG	-0.215
ATCCAAAGGTCGAAGGTGAGTATACCCACCCGAA	-0.204
ACTAGTTTGTCAGCTGAGGTCACACACAATTCGG	5.24
TCGAGTAGGTTAGTCGGGGCCTTCAGCCAACATA	-0.433
GCGACTGGGCCATCAGCAGGTTACCATAACTTAA	-0.441
ACTAGTTGGTCAGCTGAGGTCATACACAATTCGG	4.75
CAGACTGGGGCATAAGGTTACCATAAGCCAGCCC	1.04
TCCTATAGGTAAAGGTGAAAGTCGAACGATATGA	-0.248
GATACAGGGTCAGCTAGAGTCCAGAGTATGGAAA	0.377
ACACGGAGGACAAAGGTCAGAGCTACGCCAGTGA	0.702
